Test results taken from PubChem BioAssay (Tox21).
Records with an inconclusive call do not appear. Where a call stands in place of a potency, no number is given. Active and inactive are the calls of the source. Unless noted, calls come from the whole dose curve.

Legend:
[1] = qHTS assay to identify small molecule agonists of the sonic hedgehog signaling (Shh) pathway (AID 1259368);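 note: NIH/3T3-derived 3T3Gli1-Luc cells carrying a stable Gli1-driven firefly luciferase reporter; series mostly up to about 92 µM; nearly all actives have a fitted effect of over 15% in size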
Outline: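 Luminescent signal was taken as a measure of Gli1-controlled luciferase expression in stably transfected NIH/3T3-derived cells that had been treated for 24 hr with compounds delivered in DMSO.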

[2] = qHTS assay to identify small molecule antagonists of the sonic hedgehog signaling (Shh) pathway (AID 1259369); note: nearly all actives have a fitted effect of over 45% in size; note: potency is the fitted concentration of half-maximal effect
Outline: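 Screening used 3T3Gli1-Luc cells at 2,000 per well, compounds delivered in DMSO, and conditioned medium as agonist stimulus; plates incubated 24hr at 37 C and 5% CO2 before a 30min luciferase step.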

[3] = target: Estrogen receptor beta (Homo sapiens) (UniProt Q92731); experiment: qHTS assay to identify small molecule agonists of the estrogen receptor beta (ER-beta) signaling pathway (AID 1259377; active = well fitted activation curve with a large enough effect in the signal ratio in the repeat runs, not every such curve was filed as active; the % refers to the signal ratio)
Outline: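 Screening used GripTite ER-beta-UAS-bla cells held in 2% charcoal-stripped FBS medium. After overnight (16 hr) compound incubation at 37C, beta-lactamase activity was detected with a FRET substrate by fluorescence.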

[4] = target: Estrogen receptor beta (Homo sapiens) (UniProt Q92731); experiment: qHTS assay to identify small molecule antagonists of the estrogen receptor beta (ER-beta) signaling pathway (AID 1259378; active = well fitted inhibition curve with a large enough effect in the signal ratio in the repeat runs, not every such curve was filed as active; the % refers to the signal ratio)
Outline: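 ER-beta-UAS-bla HEK293T (GripTite) cells in 2% charcoal-stripped FBS medium were preincubated 6 hr at 37C, dosed with compound, then stimulated with 1 nM E2 (final) for 16 hr; beta-lactamase reporter read by B/G FRET fluorescence after 2 hr substrate loading.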

[5] = qHTS assay to identify small molecule agonists of the androgen receptor (AR) signaling pathway in the presence of an antagonist - cell viability counter screen (AID 1259379; active = well fitted curve in the direction sought with a large enough effect in the repeat runs; an effect the other way counts as inactive or inconclusive;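 note: MDA-kb2 human breast cancer cells carrying an MMTV luciferase reporter; series mostly up to about 92 µM; nearly all actives have a fitted effect of over 25% in size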)
Outline: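 In MDA-kb2 cells (human breast carcinoma, MMTV-luciferase), compounds at 15 concentrations plus 3.0uM nilutamide; 16 hr, 37C, 0% CO2; CellTiter-Fluor fluorescence read for viability.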

[6] = qHTS assay to identify small molecule agonists of the estrogen receptor beta (ER-beta) signaling pathway - cell viability counter screen (AID 1259380; active = well fitted curve in the direction sought with a large enough effect in the repeat runs; an effect the other way counts as inactive or inconclusive; note: nearly all actives have a fitted effect of over 30% in size)
Outline: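 Viability of ER-beta-UAS-bla HEK293T cells was determined by CellTiter-Glo luminescence following 16 hr treatment with test compounds at 37C.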

[7] = target: Androgen receptor (Homo sapiens) (UniProt P10275); experiment: qHTS assay to identify small molecule agonists of the androgen receptor (AR) signaling pathway in the presence of an antagonist (AID 1259381); note: nearly all actives have a fitted effect of over 15% in size
Outline: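 Here, 15-concentration compound series were pin-transferred onto MDA-kb2 MMTV-luciferase cells already dosed with nilutamide (3.0uM final). After 16hr at 37C, ONE-Glo was added and luminescence read 30min later at room temperature.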

[8] = qHTS assay to identify small molecule antagonists of the estrogen receptor beta (ER-beta) signaling pathway - cell viability counter screen (AID 1259382; active = well fitted curve in the direction sought with a large enough effect in the repeat runs; an effect the other way counts as inactive or inconclusive; note: series mostly up to about 92 µM; nearly all actives have a fitted effect of over 55% in size)
Outline: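 Tox21 10K library tested in qHTS format on ER-beta-bla HEK293T cells stimulated with 1nM E2; 16 hr treatment at 37C. Same-well CellTiter-Glo luminescence served as the cell viability measure.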

[9] = target: Estrogen receptor (Homo sapiens) (UniProt P03372); experiment: qHTS assay to identify small molecule agonists of the estrogen receptor alpha (ER-alpha) signaling pathway in the presence of an antagonist (AID 1259383); note: top concentration of the series differs between compounds; nearly all actives have a fitted effect of over 15% in size
Outline: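 In VM7Luc4E2 cells, 4,000 per well, compounds at 15 concentrations were co-incubated 22hr at 37C with 10.0nM final ICI-182,780. Luminescence from the stably transfected 4×ERE-luciferase reporter was recorded 30min after ONE-Glo addition.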

[10] = qHTS assay to identify small molecule agonists of the estrogen receptor alpha (ER-alpha) signaling pathway in the presence of an antagonist - cell viability counter screen (AID 1259386; active = well fitted curve in the direction sought with a large enough effect in the repeat runs; an effect the other way counts as inactive or inconclusive;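 note: series mostly up to about 92 µM; cells exposed to compounds for 22 h at 37 °C before the viability read; nearly all actives have a fitted effect of over 30% in size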)
Outline: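 Fluorescent CellTiter-Fluor viability signal from VM7Luc4E2 cells, with the reagent added during the final hour of a 22hr compound exposure at 37C in the presence of 10.0nM ICI-182,780.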

[11] = target: Progesterone receptor (Homo sapiens) (UniProt P06401); experiment: qHTS assay to identify small molecule agonists of the progesterone receptor (PR) signaling pathway (AID 1346784); note: nearly all actives have a fitted effect of over 30% in size
Outline: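 Seed PR-UAS-bla HEK 293T cells (2% charcoal-stripped FBS), incubate 6 hr at 37C; add compounds in DMSO, 16 hr at 37C; add LiveBLAzer B/G substrate, 2 hr RT; read fluorescence intensity.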

[12] = target: Progesterone receptor (Homo sapiens) (UniProt P06401); experiment: qHTS assay to identify small molecule antagonists of the progesterone receptor (PR) signaling pathway (AID 1346795; active = well fitted inhibition curve with a large enough effect in the signal ratio in the repeat runs, not every such curve was filed as active; the % refers to the signal ratio; note: potency is the fitted concentration of half-maximal effect)
Outline: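 Screening used a GripTite HEK293T line with PR-responsive UAS-beta-lactamase. Cells were challenged with compound in the presence of 1 nM R5020 final for 16 hr at 37C; B/G FRET substrate, 2 hr room temperature, fluorescence.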

[13] = qHTS assay to identify small molecule antagonists of the progesterone receptor (PR) signaling pathway - cell viability counter screen (AID 1346798; active = well fitted curve in the direction sought with a large enough effect in the repeat runs; an effect the other way counts as inactive or inconclusive; note: series mostly up to about 92 µM; nearly all actives have a fitted effect of over 50% in size)
Outline: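 Measures cytotoxicity in parallel with the PR antagonist reporter read: HEK293T PR-UAS-bla cells get compound and R5020 for 16 hr, and remaining viable cells are quantified by CellTiter-Glo luminescence.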

[14] = qHTS assay to identify small molecule antagonists of the TGF-beta/Smad signaling pathway - cell viability counter screen (AID 1346824; active = well fitted curve in the direction sought with a large enough effect in the repeat runs; an effect the other way counts as inactive or inconclusive; note: nearly all actives have a fitted effect of over 50% in size)
Outline: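 SBE-bla HEK 293T cells were plated overnight at 37 C, then given compounds in DMSO plus TGF-beta1 (added as 0.25 ng/mL solution) for 5 hr. After the bla read, CellTiter-Glo was added to the same wells and luminescence read after 30 min at room temperature.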

[15] = qHTS assay to identify small molecule agonists of the TGF-beta/Smad signaling pathway - cell viability counter screen (AID 1346829; active = well fitted curve in the direction sought with a large enough effect in the repeat runs; an effect the other way counts as inactive or inconclusive; note: top concentration of the series differs between compounds; nearly all actives have a fitted effect of over 45% in size)
Outline: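 Compound-treated SBE-bla HEK 293T cells (5 hr, 37 C) were assessed for viability with CellTiter-Glo in parallel with the reporter read.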

[16] = qHTS assay to identify small molecule agonists of the TGF-beta/Smad signaling pathway (AID 1346859; active = well fitted activation curve with a large enough effect in the signal ratio in the repeat runs, not every such curve was filed as active; the % refers to the signal ratio; note: series mostly up to about 77 µM)
Outline: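 Beta-lactamase reporter activity downstream of Smad binding elements was measured in stably transfected HEK 293T cells; compounds were incubated for 5 hr, substrate for 2 hr at room temperature.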

[17] = target: Thyrotropin-releasing hormone receptor (Homo sapiens) (UniProt P34981); experiment: qHTS assay to identify small molecule antagonists of the thyrotropin-releasing hormone receptor (TRHR) signaling pathway (AID 1346877; active = well fitted inhibition curve with a large enough effect in the repeat runs, not every such curve was filed as active; note: series mostly up to about 51 µM)
Outline: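 In this cell-based calcium flux format, HEK293 cells expressing TRHR received test compound for 5 min before the agonist TRH (1 nM final). Dye loading lasted 2 h at 37 °C.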

[18] = qHTS assay to identify small molecule agonists or antagonists of the thyroid stimulating hormone receptor (TSHR) signaling pathway - wild type cell line counter screen (AID 1259384)
Outline: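 Wild-type HEK293 cells were plated 18 h at 37 C/5% CO2, pin-dosed with compound plus Ro20-1724 medium, held 30 min at room temperature, then given cAMP-d2 and anti-cAMP-cryptate; fluorescence was read after 1 h. Fifteen concentrations, triplicate.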

[19] = target: Thyrotropin receptor (Homo sapiens) (UniProt P16473); experiment: qHTS assay to identify small molecule antagonists of the thyroid stimulating hormone receptor (TSHR) signaling pathway (AID 1259385); note: nearly all actives have a fitted effect of over 20% in size
Outline: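 TSHR-HEK293 cells were plated and held 18 h at 37C/5% CO2, then given compound plus Ro20-1724 and stimulated with TSH at 1.5 ng/mL final. After 30 min at room temperature, cAMP was detected with cAMP-d2/anti-cAMP-cryptate (1 h) by fluorescence.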

[20] = qHTS assay to identify small molecule agonists of the progesterone receptor (PR) signaling pathway - cell viability counter screen (AID 1346799); note: nearly all actives have a fitted effect of over 45% in size
Outline: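 Using the same plates as the PR reporter screen, HEK293T PR-UAS-bla cells received compounds for 16 hr at 37C and were then lysed with CellTiter-Glo; luminescence was read 30 min later at room temperature.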

Sequence of Thyrotropin-releasing hormone receptor (Homo sapiens) (P34981 whole entry, looked up): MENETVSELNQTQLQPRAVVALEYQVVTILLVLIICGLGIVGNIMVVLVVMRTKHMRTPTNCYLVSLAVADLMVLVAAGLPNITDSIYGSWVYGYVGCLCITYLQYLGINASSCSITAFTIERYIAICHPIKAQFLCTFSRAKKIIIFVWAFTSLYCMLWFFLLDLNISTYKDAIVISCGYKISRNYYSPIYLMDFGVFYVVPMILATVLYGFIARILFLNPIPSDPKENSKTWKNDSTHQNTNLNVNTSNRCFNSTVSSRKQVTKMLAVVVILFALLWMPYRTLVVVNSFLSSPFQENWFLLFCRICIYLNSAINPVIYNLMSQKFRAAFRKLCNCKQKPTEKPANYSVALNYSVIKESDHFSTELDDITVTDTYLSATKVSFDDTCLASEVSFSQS
Sequence of Androgen receptor (Homo sapiens) (P10275 whole entry, looked up): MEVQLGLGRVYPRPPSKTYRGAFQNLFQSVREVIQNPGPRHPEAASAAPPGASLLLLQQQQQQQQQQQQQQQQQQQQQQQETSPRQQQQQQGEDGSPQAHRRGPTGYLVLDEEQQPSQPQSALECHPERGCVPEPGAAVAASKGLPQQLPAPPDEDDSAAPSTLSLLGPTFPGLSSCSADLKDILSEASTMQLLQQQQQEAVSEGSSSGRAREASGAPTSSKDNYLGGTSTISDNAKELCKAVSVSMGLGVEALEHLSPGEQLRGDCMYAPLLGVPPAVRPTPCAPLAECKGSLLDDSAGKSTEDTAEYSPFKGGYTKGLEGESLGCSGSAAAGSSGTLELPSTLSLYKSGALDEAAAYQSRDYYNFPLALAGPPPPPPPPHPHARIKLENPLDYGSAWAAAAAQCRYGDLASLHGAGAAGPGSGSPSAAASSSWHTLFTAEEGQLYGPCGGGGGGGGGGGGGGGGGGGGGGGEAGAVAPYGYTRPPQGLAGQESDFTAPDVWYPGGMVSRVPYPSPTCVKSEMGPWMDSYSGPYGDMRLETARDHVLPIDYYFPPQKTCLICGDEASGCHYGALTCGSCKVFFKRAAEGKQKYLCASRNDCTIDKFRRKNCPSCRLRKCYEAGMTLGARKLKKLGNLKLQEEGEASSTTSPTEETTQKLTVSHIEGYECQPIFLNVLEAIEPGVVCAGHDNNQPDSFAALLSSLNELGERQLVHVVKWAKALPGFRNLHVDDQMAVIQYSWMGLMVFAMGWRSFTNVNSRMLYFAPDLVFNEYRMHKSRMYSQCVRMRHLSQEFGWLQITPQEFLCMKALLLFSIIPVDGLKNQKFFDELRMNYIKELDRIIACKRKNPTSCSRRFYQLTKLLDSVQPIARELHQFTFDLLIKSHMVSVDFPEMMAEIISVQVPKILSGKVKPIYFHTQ
Sequence of Thyrotropin receptor (Homo sapiens) (P16473 whole entry, looked up): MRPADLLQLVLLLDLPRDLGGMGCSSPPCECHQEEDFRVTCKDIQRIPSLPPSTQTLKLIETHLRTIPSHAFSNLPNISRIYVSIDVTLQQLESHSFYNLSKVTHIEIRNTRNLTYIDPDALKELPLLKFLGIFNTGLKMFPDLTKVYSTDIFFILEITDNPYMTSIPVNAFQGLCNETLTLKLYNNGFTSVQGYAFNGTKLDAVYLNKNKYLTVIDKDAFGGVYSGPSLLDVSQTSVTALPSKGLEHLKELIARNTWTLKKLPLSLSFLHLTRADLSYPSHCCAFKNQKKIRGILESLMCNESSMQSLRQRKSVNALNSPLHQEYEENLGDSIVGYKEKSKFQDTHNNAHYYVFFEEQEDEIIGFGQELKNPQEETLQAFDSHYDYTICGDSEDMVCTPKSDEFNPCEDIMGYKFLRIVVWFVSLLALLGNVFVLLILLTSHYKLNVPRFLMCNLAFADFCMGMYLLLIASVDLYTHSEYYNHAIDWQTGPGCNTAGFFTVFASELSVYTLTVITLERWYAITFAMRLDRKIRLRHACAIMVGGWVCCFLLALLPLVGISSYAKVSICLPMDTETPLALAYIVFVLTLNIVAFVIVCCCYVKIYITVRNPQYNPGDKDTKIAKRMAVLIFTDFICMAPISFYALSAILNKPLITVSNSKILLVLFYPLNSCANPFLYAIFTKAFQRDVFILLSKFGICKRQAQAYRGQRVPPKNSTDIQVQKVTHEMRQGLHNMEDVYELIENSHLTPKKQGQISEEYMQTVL
Sequence of Estrogen receptor (Homo sapiens) (P03372 whole entry, looked up): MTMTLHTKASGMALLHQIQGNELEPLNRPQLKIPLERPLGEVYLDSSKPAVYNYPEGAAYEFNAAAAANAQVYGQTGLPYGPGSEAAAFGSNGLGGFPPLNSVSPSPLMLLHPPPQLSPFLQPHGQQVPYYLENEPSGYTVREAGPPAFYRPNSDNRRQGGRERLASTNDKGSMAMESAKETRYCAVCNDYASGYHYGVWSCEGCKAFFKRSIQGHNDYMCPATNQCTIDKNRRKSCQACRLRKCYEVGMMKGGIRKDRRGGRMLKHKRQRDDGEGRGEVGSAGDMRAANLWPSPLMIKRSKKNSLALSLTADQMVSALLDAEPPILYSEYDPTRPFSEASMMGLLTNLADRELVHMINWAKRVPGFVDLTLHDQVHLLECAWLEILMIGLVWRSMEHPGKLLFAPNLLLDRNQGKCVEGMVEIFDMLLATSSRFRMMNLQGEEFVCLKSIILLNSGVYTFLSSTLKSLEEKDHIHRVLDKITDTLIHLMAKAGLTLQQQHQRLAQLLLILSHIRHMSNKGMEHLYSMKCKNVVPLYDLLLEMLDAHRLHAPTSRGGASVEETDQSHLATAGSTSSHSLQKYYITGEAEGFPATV
Sequence of Estrogen receptor beta (Homo sapiens) (Q92731 whole entry, looked up): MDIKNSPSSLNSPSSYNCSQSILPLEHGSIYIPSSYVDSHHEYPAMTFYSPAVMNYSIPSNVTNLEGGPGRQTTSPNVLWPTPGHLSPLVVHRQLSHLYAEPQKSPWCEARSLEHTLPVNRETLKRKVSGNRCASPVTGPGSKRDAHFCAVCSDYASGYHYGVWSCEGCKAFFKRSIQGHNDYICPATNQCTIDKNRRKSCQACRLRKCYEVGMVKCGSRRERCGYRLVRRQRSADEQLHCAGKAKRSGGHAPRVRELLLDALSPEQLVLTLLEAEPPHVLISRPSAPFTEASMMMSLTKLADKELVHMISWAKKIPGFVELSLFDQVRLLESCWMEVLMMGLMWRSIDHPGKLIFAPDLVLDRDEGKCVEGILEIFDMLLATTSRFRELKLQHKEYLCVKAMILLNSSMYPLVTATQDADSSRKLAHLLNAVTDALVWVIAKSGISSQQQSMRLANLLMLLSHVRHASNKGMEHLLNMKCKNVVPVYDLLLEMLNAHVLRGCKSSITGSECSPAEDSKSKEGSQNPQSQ
Sequence of Progesterone receptor (Homo sapiens) (P06401 whole entry, looked up): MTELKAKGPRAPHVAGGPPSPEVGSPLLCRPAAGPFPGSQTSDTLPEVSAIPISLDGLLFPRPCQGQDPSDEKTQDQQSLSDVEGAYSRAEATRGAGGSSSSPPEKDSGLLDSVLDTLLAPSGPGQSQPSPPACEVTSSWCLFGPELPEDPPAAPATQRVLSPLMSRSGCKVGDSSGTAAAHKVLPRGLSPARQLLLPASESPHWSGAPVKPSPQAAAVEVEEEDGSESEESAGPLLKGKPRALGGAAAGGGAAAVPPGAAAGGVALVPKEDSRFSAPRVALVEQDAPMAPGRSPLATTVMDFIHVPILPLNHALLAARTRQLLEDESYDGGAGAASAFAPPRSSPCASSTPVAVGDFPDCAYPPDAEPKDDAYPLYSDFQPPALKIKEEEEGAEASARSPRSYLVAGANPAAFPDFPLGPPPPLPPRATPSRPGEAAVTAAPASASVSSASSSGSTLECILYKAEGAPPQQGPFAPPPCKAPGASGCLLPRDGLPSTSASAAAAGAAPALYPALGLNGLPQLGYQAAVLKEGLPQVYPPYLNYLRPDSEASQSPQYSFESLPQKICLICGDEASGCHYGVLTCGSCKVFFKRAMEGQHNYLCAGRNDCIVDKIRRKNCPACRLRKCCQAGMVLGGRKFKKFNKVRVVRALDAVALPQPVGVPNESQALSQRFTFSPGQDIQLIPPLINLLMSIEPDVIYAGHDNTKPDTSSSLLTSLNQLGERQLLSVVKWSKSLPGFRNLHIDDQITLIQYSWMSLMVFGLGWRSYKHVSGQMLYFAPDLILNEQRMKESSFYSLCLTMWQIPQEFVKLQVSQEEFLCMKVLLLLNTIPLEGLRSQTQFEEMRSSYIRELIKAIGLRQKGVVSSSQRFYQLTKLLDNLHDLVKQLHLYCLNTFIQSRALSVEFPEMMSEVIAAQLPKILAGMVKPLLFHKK

SMILES	Potency [1]	Potency [2]	outcome [3]	Potency [4]	Potency [5]	Potency [6]	Potency [7]	outcome [8]	Potency [9]	Potency [10]	Potency [11]	Potency [12]	Potency [13]	outcome [14]	outcome [15]	outcome [16]	outcome [17]	outcome [18]	Potency [19]	Potency [20]
CC1(O)CSC(C)(O)CS1 (stereo not given)	inactive	inactive	inactive	inactive	inactive	inactive	inactive	inactive	inactive	inactive	inactive	inactive	inactive	inactive	inactive	inactive	inactive	–	–	–
O=C1CCCc2ccccc21	inactive	inactive	inactive	inactive	inactive	inactive	–	inactive	inactive	inactive	inactive	inactive	inactive	inactive	–	inactive	–	inactive	inactive	inactive
CCOC(=O)NCCC[Si](OCC)(OCC)OCC	inactive	inactive	inactive	inactive	inactive	inactive	–	inactive	inactive	–	inactive	inactive	–	inactive	inactive	inactive	inactive	inactive	inactive	inactive
OCCN(CCO)CCN(CCO)CCO	inactive	inactive	inactive	inactive	inactive	inactive	inactive	inactive	inactive	inactive	inactive	–	–	inactive	inactive	inactive	inactive	inactive	inactive	inactive
CC1=CC(=O)CC(C)(C)C1=O	inactive	inactive	inactive	inactive	inactive	inactive	–	inactive	inactive	–	inactive	–	inactive	inactive	inactive	inactive	inactive	inactive	inactive	inactive
COc1cc(C)ccc1C(C)C	inactive	inactive	inactive	inactive	inactive	inactive	–	inactive	inactive	–	inactive	inactive	inactive	inactive	inactive	inactive	inactive	inactive	–	inactive
COC(=O)/C=C(/C)N	inactive	inactive	inactive	inactive	inactive	inactive	inactive	inactive	inactive	inactive	inactive	inactive	inactive	inactive	–	inactive	–	inactive	inactive	inactive
N#Cc1ccc(C(c2ccc(C#N)cc2)n2cncn2)cc1	inactive	inactive	inactive	inactive	inactive	inactive	inactive	inactive	inactive	inactive	inactive	inactive	inactive	inactive	inactive	inactive	–	inactive	–	–
CN1CCN(C2=Nc3ccccc3Oc3ccc(Cl)cc32)CC1	inactive	6.68 µM (active)	inactive	inactive	inactive	inactive	–	inactive	inactive	inactive	inactive	26.6 µM (active)	inactive	inactive	inactive	–	–	inactive	–	inactive
C=Cc1ccccc1	inactive	inactive	inactive	inactive	inactive	inactive	–	inactive	inactive	inactive	inactive	inactive	inactive	–	inactive	inactive	–	–	–	inactive
CCCCC1CCC(=O)O1 (stereo not given)	inactive	inactive	inactive	inactive	inactive	inactive	–	inactive	inactive	inactive	inactive	inactive	inactive	inactive	inactive	inactive	inactive	inactive	–	inactive
N#CSCC(=O)O	inactive	inactive	inactive	inactive	inactive	inactive	inactive	inactive	inactive	inactive	inactive	inactive	inactive	inactive	inactive	inactive	–	inactive	inactive	inactive
O=C1C=CC(=O)O1	inactive	inactive	inactive	inactive	inactive	inactive	–	inactive	inactive	–	inactive	–	inactive	inactive	inactive	inactive	–	inactive	inactive	inactive
Cc1c(C(=O)NCCO)[n+](=O)c2ccccc2n1[O-]	inactive	inactive	inactive	inactive	inactive	inactive	inactive	inactive	–	inactive	inactive	inactive	inactive	inactive	inactive	inactive	inactive	inactive	inactive	inactive
CO[C@@]1(NC(=O)CSCC#N)C(=O)N2C(C(=O)O)=C(CSc3nnnn3C)CS[C@@H]21	inactive	inactive	inactive	inactive	inactive	inactive	–	inactive	inactive	–	inactive	inactive	inactive	inactive	–	inactive	inactive	–	–	inactive
CN1CCN(N)CC1	inactive	inactive	inactive	inactive	inactive	inactive	inactive	inactive	inactive	inactive	inactive	inactive	inactive	inactive	inactive	inactive	inactive	–	inactive	inactive
